Test results as given in PubChem BioAssay (NCI).
Compounds without any hit were thinned out: in the full panel of roughly 83,000, 20% have a hit.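 A percent growth of 40 corresponds to 60% growth inhibition; 0 means no net growth; -100 means all cells died. Active threshold: below 10.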 The source made the active and inactive calls.

System: MDA-MB-435 melanoma
Test: NCI-60 one-dose screen, 48 h (100 = growth as untreated, 0 = no growth, -100 = all killed)
Details: 10 µM unless noted
Protocol: Growth inhibition of the MDA-MB-435 human Melanoma tumor cell line is measured as a screen for anti-cancer activity. Cells are grown in 96 well plates and exposed to the test compound for 48 hours. Compounds are tested at a single concentration, which is 10^-5 M for most compounds. The reported endpoint is percent growth (GI% or GIPRCNT), where numbers from 0 - 100% represent growth inhibition, and numbers from -100% - 0 represent cell death. For example, a value of 40 represents 60% growth inhibition. A value of 0 means no net growth occurred over the course of the experiment. A value of -40 indicates 40% of cells at the beginning of the experiment died by the end of the experiment. A value of -100 means all cells are dead at the end of the experiment.
NCI-60 Human Tumor Cell Lines Screen was performed using the standard one-dose NCI protocol, which is described in more detail at https://dtp.cancer.gov/discovery_development/nci-60/default.htm.
Compounds with GIPRCNT values below 10 were considered active. Activity score was based on GIPRCNT using the following formula: […]
Score is 0 for GIPRCNT values of 100 or above, 50 for GIPRCNT values of 0, and 100 for GIPRCNT values of -100.

| SMILES | growth |
| --- | --- |
| CNC(=O)c1cc(Oc2ccc3c(c2)sc2nc(-c4cc(OC)c(OC)c(OC)c4)cn23)ccn1 | 51.7% (inactive) |
| COc1cc(C(=O)n2nc(N3CCN(C)CC3)c3cc(N)ccc32)cc(OC)c1OC | -12% (active) |
| COc1ccc2c(c1)c(-c1noc(C(=O)c3cn(C)c4ccc(Br)cc34)n1)cn2C | 114% (inactive) |
| CC1(C)CC[C@]2(c3nnc(-c4ccncc4)o3)CC[C@H]3C(=CC[C@H]4[C@@]3(C)CC[C@H]3C(C)(C)C(=O)CC[C@]43C)[C@@H]2C1 | 78.2% (inactive) |
| CO/N=C(/C)c1ccc(NC(=O)CSc2nnc(-c3ccncc3)n2-c2ccccc2)cc1 | 47% (inactive) |
| COc1cc(-c2nc(SCC(C)C)nc(Nc3cccc4ccccc34)c2C#N)cc(OC)c1OC | 99.3% (inactive) |
| Brc1ccc(-n2cc(-c3nn[nH]n3)c(-c3cccs3)n2)cc1 | 106% (inactive) |
| Cn1cc(-c2csc(-c3ccc(Cl)cc3)n2)c2cccnc21 | -6.61% [100 µM] (active) |
| O=S(=O)(Nc1ccc(Cl)cc1)c1ccc(-c2cnc(C3CC3)o2)cc1 | -3.04% (active) |
| CC(=O)N1N=C(c2ccc(Nc3nc(Nc4ccc(Cl)cc4)nc(Nc4ccc(Cl)cc4)n3)cc2)CC1c1ccco1 (stereo not given) | 84.5% (inactive) |
| COc1ccc(-c2csc(NC(=O)CSc3nc(-c4ccccc4)cc(=O)[nH]3)n2)cc1 | 49.9% (inactive) |
| CCOC(=O)/C=C1\S/C(=N\Nc2cc(=O)[nH]c3ccc(Cl)cc23)N(c2ccccc2)C1=O | 96.3% (inactive) |
| CN(C)c1ccc(Nc2cc(-c3cccc(OC(F)(F)F)c3)nc3ccc(N4CCCC4)cc23)cc1 | -73.6% (active) |
| O=C(Nc1ccc(NC(=O)c2cc(=O)[nH]c3ccccc23)cc1)Nc1cccc(C(F)(F)F)c1 | 77.1% (inactive) |
| Nc1ncnc2c1N=C(c1ccc(Cl)cc1)CC(c1ccc3c(c1)OCO3)N2 (stereo not given) | 101% (inactive) |
| N#Cc1c(-c2cccs2)cc(-c2cccnc2)[nH]c1=O | 102% (inactive) |
| OCCOCCN(Cc1ccccn1)Cc1cc(I)cc(I)c1O | 102% (inactive) |
| O=S(=O)(Nc1cc(Br)c(O)c2ccccc12)c1ccc(F)cc1 | -90.4% (active) |
| CCc1ccc(C(=O)/C=C/C23c4ccccc4C(c4ccccc42)C2C(=O)NC(=O)C23)cc1 (stereo not given) | -46.6% (active) |
| CCN1CCN(Cc2cn(CC(=O)Nc3ccc4c(ccn4Cc4ccccc4)c3)nn2)CC1 | 97.7% (inactive) |

| SMILES | growth |
| --- | --- |
| CC(C)(C)c1cc(-c2nc3ccc(N4CCN(S(C)(=O)=O)CC4)cc3[nH]2)cc(C(C)(C)C)c1O | 94% (inactive) |
| COc1cc(CNS(=O)(=O)c2ccc(C)cc2)ccc1OCc1cn(-c2ccc(Br)cc2)nn1 | 101% (inactive) |
| O=C1COCCN1c1ccc(Nc2nc(Cl)nc(OCc3cn(Cc4ccccc4)nn3)n2)cc1 | 96.2% (inactive) |
| Oc1ccc(CN2CCC(N3CCCCC3)CC2)c2cccnc12 | 18.7% (inactive) |
| Cc1nc(N2CCOCC2)sc1S(N)(=O)=O | 105% (inactive) |
| CC(C)=CCC[C@](C)(O)[C@H]1CC[C@]2(C)[C@@H]1CC[C@@H]1[C@@]3(C)Cc4nccnc4C(C)(C)[C@@H]3CC[C@]12C | 64.6% (inactive) |
| COc1ccc(-c2csc(N(C(=O)N3CCN(c4cc5c(cc4F)c(=O)c(C(=O)O)cn5C4CC4)CC3)c3ccccc3)n2)cc1 | 16.9% (inactive) |
| O=C(/C=C/c1cn(-c2ccccc2)nc1-c1ccc([N+](=O)[O-])cc1)c1ccc(Cl)cc1 | 59.5% (inactive) |
| C#COc1cccc(Nc2ncnc3ncc(NC(=O)CCl)cc23)c1 | 17.1% [6.25 µM] (inactive) |
| COc1ccc(-c2nnc(-c3ccc4c(c3)nc(-c3ccncc3)n4C3CCCCC3)o2)cc1 | 75.9% (inactive) |
| Cn1c(-c2ccc(Br)cc2)c(O)c(=O)c2c(F)cccc21 | 67.8% (inactive) |
| CC(C)OC(=O)c1ccc2[nH]c(O)c(C(=Nc3ccc(N(C)C(=O)CN4CCN(C)CC4)cc3)c3ccccc3)c2c1 | -92.6% (active) |
| COc1ccccc1Nc1nc2c(s1)C1=CC[C@H]3[C@@H]4CC[C@H]([C@H](C)CCCC(C)C)[C@@]4(C)CC[C@@H]3[C@@]1(C)CC2 | 103% (inactive) |
| O=C(/C=C/c1ccc(Cl)cc1)c1cccc(Nc2nc(Nc3ccccc3)nc(Nc3ccccc3)n2)c1 | 102% (inactive) |
| CN1CCN(c2ccc(NC(=O)c3nc4ccc5[nH]ncc5c4c4c3CCCC4)cc2C(F)(F)F)CC1 | 29.7% (inactive) |
| CO[C@]12C=C/C(=C(/C(=O)OCc3cccnc3)C(=O)CCCCCCCC[C@@]3(OC)C=C/C(=C(/C(=O)OCc4cccnc4)C(=O)CCCCCCCC1)O3)O2 | -11.8% (active) |
| N#Cc1nn(-c2cc(=O)[nH]c3ccc(Cl)cc23)c(N)c1C#N | 125% (inactive) |
| O=C(c1ccc(-c2ccccc2)cc1)c1ccc([N+](=O)[O-])cc1 | 92.6% (inactive) |
| O=C1N(Cc2ccccc2Cl)c2ccccc2C12NN=C(c1cccc(Cl)c1)S2 (stereo not given) | 2.22% (active) |
| CC(=O)OC[C@]12CCC(C)(C)C[C@H]1[C@@]1(O)[C@H](O)C[C@@H]3[C@@]4(C)CCCNC(C)(C)[C@@H]4CC[C@@]3(C)[C@]1(C)CC2 | 109% (inactive) |
